Data published in PubChem BioAssay.
The source made the active and inactive calls. Unless noted, no rule for the calls is given here.

Experiments:
[1] = tested on: Wnt5a (protein binding on small-molecule microarray); experiment: small molecules binding Wnt5a protein – biophysical, small-molecule microarray, 635/667 nm fluorescence, primary screen (AID 1142); settings: 635 nm fluorescence, higher = more signal;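 also: fluorescence read at 667 nm with signal to noise per printed feature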
[2] = ATP-based viability of Huh7 replicon cells – cell-based, CellTiter-Glo luminescence, basal, 48 h, cytotoxicity control for HCV replication inhibitor project, primary screen (AID 1143); settings: higher = more signal, called active from +8 up or from −8 down;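 also: Huh7 hepatoma cells carrying a hepatitis C replication reporter with no stimulus; test concentration not given here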
[3] = Pseudomonas biofilm growth suppression – PAO1 strain, BacTiter-Glo luminescence, LB-PBS, primary screen (AID 1144); settings: P. aeruginosa PAO1 biofilm, 12 h, higher = more signal
[4] = basal CRE-LacZ reporter activity in PC12 – cell-based, unstimulated, primary screen (AID 1145); settings: no forskolin, luminescence, 4.5 h, higher = more signal, called active from +8 up or from −8 down
[5] = forskolin-driven CRE-LacZ activity in PC12 – cell-based, CRE-LacZ reporter, forskolin-stimulated, primary screen (AID 1146); settings: luminescence, 4.5 h, higher = more signal, called active from +8 up or from −8 down;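 also: PC12 cells with 6xCRE LacZ reporter stimulated by forskolin 10 µM; beta-galactosidase reporter signal reflecting CREB driven transcription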
[6] = biological target: Streptavidin (Streptomyces avidinii) (UniProt P22629); experiment: compounds binding control protein streptavidin – biophysical, small-molecule microarray, 635/667 nm fluorescence, artefact control for SMM compound annotation, primary screen (AID 1147); settings: higher = more signal;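 also: signal reflects streptavidin binding to arrayed compounds as a control protein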
Sequence of Streptavidin (Streptomyces avidinii) (P22629 whole entry, looked up): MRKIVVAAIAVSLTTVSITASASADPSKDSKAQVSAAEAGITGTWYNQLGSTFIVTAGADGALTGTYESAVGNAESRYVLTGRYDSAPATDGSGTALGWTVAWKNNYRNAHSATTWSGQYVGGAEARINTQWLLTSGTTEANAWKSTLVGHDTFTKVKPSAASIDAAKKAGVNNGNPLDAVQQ

[7] = probe aInhba binding on compound microarray – biochemical, small-molecule microarray, 635/667 nm fluorescence, primary screen (AID 1148); settings: higher = more signal;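 also: score merges 667nm spot fluorescence with signal-to-noise for antibody binding to printed compounds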
Torsin-1A (Homo sapiens) [8] = biological target: Torsin-1A (Homo sapiens) (UniProt O14656); experiment: TOR1A wild-type binding on microarray – cell lysate, small-molecule microarray, lysate, 635/667 nm, primary screen (AID 1149); settings: COS7 hTOR1A-WT lysate, 635 nm fluorescence, higher = more signal
Sequence of Torsin-1A (Homo sapiens) (O14656 whole entry, looked up): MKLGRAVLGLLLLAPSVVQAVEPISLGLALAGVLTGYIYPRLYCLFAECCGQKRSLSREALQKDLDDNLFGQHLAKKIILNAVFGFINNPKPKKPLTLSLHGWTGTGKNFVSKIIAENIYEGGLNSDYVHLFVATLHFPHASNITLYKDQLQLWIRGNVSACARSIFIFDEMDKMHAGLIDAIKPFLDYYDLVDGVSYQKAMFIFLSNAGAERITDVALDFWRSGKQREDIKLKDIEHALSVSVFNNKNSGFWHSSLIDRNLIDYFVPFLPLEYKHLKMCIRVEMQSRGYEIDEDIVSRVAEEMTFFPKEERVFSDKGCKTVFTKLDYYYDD

Torsin-1A (Homo sapiens) [9] = biological target: Torsin-1A (Homo sapiens) (UniProt O14656); experiment: torsin A mutant lysate binding on microarrays – cell lysate, small-molecule microarray, COS7 lysate, 635/667 nm fluorescence, primary screen (AID 1150); settings: COS7 hTOR1A mutant lysate, 635 nm fluorescence, higher = more signal;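 also: score pools 667 nm emission and signal to noise measuring lysate protein binding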
[10] = tested on: Sonic hedgehog protein (Shh); experiment: Sonic hedgehog microarray binding compounds – biochemical, small-molecule microarray, 635/667 nm fluorescence, primary screen (AID 1151); settings: 635 nm fluorescence, higher = more signal;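 also: Shh protein binding to compounds spotted on small-molecule microarray slides; score combines spot fluorescence intensity with signal-to-noise across triplicate slides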
[11] = optical density shifts of acrAB sulA E. coli – strain DRC41, OD650, 48 h, E. coli filamentation inducer project, primary screen (AID 1152); settings: higher = more signal, called active from +8 up or from −8 down;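 also: E. coli MC1000 strain DRC41 lacking acrAB efflux pump and sulA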
[12] = probe aLefty1 binding on compound microarray – biochemical, small-molecule microarray, 635/667 nm fluorescence, primary screen (AID 1153); settings: higher = more signal;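 also: score merges spot fluorescence with signal-to-noise ratio from the scanned slide images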
[13] = plasmodial surface anion channel blockers, osmotic lysis – cell-based, P. falciparum Indochina, OD700, 1 h, primary screen (AID 1154); settings: P. falciparum Indochina infected RBC osmotic lysis, higher = more signal, called active from +8 up or from −8 down
[14] = plasmodial surface anion channel blockers, osmotic lysis – cell-based, P. falciparum Indochina, OD700, 2 h, primary screen (AID 1155);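 also: lysis reports solute entry through the parasite surface anion channel PSAC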; settings: P. falciparum Indochina infected erythrocytes, higher = more signal, called active from +8 up or from −8 down
[15] = changes in parasitized red cell lysis, either direction – P. falciparum Indochina, OD700, 3 h, PSAC antagonist project, primary screen (AID 1156); settings: P. falciparum-infected erythrocytes, osmotic lysis, higher = more signal, called active from +8 up or from −8 down
[16] = plasmodial surface anion channel blockers, osmotic lysis – cell-based, P. falciparum Indochina, OD700, 18 h, primary screen (AID 1157); settings: P. falciparum Indochina infected erythrocytes, osmotic lysis OD700, 18 h; higher = more signal, called active from +8 up or from −8 down
[17] = S6 kinase pathway phospho-S6 level changes – cell-based, A549, cytoblot, luminescence, serum-stimulated, primary screen (AID 1158); settings: 5 h, higher = more signal;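 also: serum-stimulated A549 lung adenocarcinoma cells; signal is phosphorylated S6 detected by cytoblot immunostaining with HRP secondary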
[18] = biological target: NADPH oxidase 2 (Homo sapiens) (UniProt P04839); experiment: compounds shifting NOX2 Amplex Red fluorescence – cell-based, HEK293-NOX2, PMA-stimulated, NOX inhibitor project, primary screen (AID 1159); settings: 45 min, higher = more signal, called active from +8 up or from −8 down; also: test concentration not given here
Sequence of NADPH oxidase 2 (Homo sapiens) (P04839 whole entry, looked up): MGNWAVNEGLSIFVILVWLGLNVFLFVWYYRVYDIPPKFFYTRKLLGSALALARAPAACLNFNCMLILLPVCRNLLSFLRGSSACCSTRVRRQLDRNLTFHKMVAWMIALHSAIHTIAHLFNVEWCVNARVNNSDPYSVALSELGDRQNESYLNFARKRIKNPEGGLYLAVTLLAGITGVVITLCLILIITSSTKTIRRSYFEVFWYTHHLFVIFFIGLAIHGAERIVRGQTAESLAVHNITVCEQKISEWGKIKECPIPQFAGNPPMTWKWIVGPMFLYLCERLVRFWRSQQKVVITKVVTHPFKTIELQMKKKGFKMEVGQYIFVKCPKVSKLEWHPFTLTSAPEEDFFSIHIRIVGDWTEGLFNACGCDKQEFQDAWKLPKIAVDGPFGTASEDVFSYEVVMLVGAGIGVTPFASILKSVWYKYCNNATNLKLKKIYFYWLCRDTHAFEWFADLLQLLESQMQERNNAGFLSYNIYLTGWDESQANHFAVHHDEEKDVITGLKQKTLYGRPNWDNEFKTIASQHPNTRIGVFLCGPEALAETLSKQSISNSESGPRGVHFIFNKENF

[19] = biological target: NADPH oxidase 4 (Homo sapiens) (UniProt Q9NPH5); experiment: compounds shifting NOX4 Amplex Red fluorescence – cell-based, HEK293-NOX4, tetracycline-induced, NOX inhibitor project, primary screen (AID 1160); settings: HEK293-NOX4, Amplex Red H2O2 fluorescence, 45 min; higher = more signal, called active from +8 up or from −8 down
Sequence of NADPH oxidase 4 (Homo sapiens) (Q9NPH5 whole entry, looked up): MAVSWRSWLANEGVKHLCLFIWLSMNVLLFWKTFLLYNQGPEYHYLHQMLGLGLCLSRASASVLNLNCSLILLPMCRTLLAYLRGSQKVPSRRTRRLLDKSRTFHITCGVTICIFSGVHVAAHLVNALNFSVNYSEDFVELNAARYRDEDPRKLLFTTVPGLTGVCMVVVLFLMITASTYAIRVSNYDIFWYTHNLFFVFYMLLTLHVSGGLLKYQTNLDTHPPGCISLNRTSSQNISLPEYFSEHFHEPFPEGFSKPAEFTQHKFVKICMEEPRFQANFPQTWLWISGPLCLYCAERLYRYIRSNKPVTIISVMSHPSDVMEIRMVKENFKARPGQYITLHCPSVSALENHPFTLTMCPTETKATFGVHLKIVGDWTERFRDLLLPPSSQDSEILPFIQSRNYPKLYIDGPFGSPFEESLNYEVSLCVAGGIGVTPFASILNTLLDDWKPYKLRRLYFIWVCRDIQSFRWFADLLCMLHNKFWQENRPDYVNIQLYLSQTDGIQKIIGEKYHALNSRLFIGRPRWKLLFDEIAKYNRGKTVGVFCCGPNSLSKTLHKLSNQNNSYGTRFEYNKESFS

[20] = biological target: NADPH oxidase 5 (Homo sapiens) (UniProt Q96PH1); experiment: compounds shifting NOX5 Amplex Red fluorescence – cell-based, HEK293-NOX5, NOX inhibitor project, primary screen (AID 1161); settings: HEK293-NOX5, ionomycin, 45 min, higher = more signal
Sequence of NADPH oxidase 5 (Homo sapiens) (Q96PH1 whole entry, looked up): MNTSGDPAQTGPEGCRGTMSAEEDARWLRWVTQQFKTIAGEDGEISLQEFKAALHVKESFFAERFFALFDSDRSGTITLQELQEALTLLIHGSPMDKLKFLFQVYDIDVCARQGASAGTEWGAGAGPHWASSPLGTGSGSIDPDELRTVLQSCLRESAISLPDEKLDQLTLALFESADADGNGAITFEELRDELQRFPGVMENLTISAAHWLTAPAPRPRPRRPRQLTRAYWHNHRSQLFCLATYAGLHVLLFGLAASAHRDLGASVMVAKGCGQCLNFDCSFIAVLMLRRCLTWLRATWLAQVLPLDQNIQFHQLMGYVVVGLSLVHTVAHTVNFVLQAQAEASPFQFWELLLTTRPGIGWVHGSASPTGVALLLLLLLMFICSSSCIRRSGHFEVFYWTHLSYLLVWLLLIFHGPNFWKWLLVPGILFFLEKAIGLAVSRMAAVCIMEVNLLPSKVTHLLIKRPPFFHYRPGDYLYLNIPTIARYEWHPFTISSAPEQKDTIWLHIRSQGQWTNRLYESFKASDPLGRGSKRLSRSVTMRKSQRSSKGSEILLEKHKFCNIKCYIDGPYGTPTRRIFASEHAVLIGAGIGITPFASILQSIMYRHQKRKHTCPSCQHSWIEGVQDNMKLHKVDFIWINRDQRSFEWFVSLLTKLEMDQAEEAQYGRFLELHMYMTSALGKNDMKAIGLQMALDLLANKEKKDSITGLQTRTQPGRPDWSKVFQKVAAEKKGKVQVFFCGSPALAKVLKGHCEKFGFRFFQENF

SMILES | composite z-score [1] | z-score [2] | z-score [3] | z-score [4] | z-score [5] | composite z-score [6] | composite z-score [7] | composite z-score (Torsin-1A (Homo sapiens) [8]) | composite z-score (Torsin-1A (Homo sapiens) [9]) | composite z-score [10] | z-score [11] | composite z-score [12] | z-score [13] | z-score [14] | z-score [15] | z-score [16] | z-score [17] | z-score [18] | z-score [19] | z-score [20]
COCCOC(=O)N1C(=O)[C@@]2(c3cc(C#Cc4ccc(OC)cc4)ccc31)[C@H](c1ccc(OCCO)cc1)N1[C@H](c3ccccc3)[C@H](c3ccccc3)OC(=O)[C@H]1[C@@H]2C(=O)N1CCN(c2ncccn2)CC1 | 0.377 | -0.438 (inactive) | -0.112 (inactive) | 0.0695 (inactive) | 0.559 (inactive) | 0.165 | 0.0464 | 0.846 | 0.775 | 1.69 | -0.0791 (inactive) | 0.042 | 5.07 (inactive) | 2.39 (inactive) | 0.738 (inactive) | 1.17 (inactive) | -0.451 | 0.938 (inactive) | -1.34 (inactive) | 0.656
O=C1O[C@@H](c2ccccc2)[C@@H](c2ccccc2)N2[C@@H](c3ccccc3OCCO)[C@]3(C(=O)Nc4ccc(C#CC5=CCCCC5)cc43)[C@@H](C(=O)N3CCCCCCC3)[C@H]12 | 2.24 | -4.53 (inactive) | 0.189 (inactive) | -0.203 (inactive) | 0.188 (inactive) | 3.51 | 2.23 | 2.81 | 2.9 | 1.22 | -0.511 (inactive) | 2.96 | -0.0047 (inactive) | 0.0859 (inactive) | -0.339 (inactive) | 0.68 (inactive) | -0.359 | 0.624 (inactive) | 0.55 (inactive) | -0.797
Cc1ccc(S[C@]2(C(=O)NC3CC3)CC(=O)N(Cc3ccccc3)[C@@H]2c2ccc(CO)cc2I)cc1 | -0.232 | -2.1 (inactive) | -0.0682 (inactive) | 1.04 (inactive) | 1.03 (inactive) | -0.716 | 0.235 | -1.19 | -1.63 | -0.517 | 1.24 (inactive) | 0.238 | 7.63 (inactive) | 1.12 (inactive) | -0.282 (inactive) | 0.401 (inactive) | 0.402 | 1.7 (inactive) | -1.16 (inactive) | 1.1
CC(=O)NCCCC[C@@H]1NC(=O)[C@H]2C[C@@H](C(=O)NCCCCCCNC(=O)CS)[C@@H](c3ccc(O)cc3)N2C1=O | 0.151 | -0.133 (inactive) | -0.619 (inactive) | -0.528 (inactive) | 0.14 (inactive) | -1.22 | 0.0074 | 0.365 | 2.14 | 1.22 | 0.0783 (inactive) | 0.132 | 4.2 (inactive) | 0.507 (inactive) | 3.45 (inactive) | 0.301 (inactive) | -0.371 | 0.294 (inactive) | -0.187 (inactive) | 0.673
NCCCCCNC(=O)[C@@H]1C[C@@H]2C(=O)N[C@@H](Cc3ccccc3)C(=O)N2[C@@H]1c1ccc(O)cc1 | 0.0588 | 0.0478 (inactive) | -0.35 (inactive) | 0.281 (inactive) | -0.629 (inactive) | 1.38 | 0.174 | 0.202 | 0.394 | 1.2 | -1.16 (inactive) | 0.176 | 1.24 (inactive) | 0.24 (inactive) | -0.648 (inactive) | -0.116 (inactive) | -0.358 | 0.713 (inactive) | 0.539 (inactive) | -0.657
CNS(=O)(=O)c1ccc(C)cc1 | 0.365 | -1.48 (inactive) | -0.307 (inactive) | -0.0576 (inactive) | -0.391 (inactive) | 0.385 | -0.231 | 0.293 | 0.371 | 0.962 | 2.78 (inactive) | -0.371 | -0.699 (inactive) | -1.07 (inactive) | -0.886 (inactive) | -2.23 (inactive) | 0.929 | 2.36 (inactive) | 0.878 (inactive) | 0.669
C=CCOC(=O)[C@H]1[C@@H]2C(=O)O[C@@H](c3ccccc3)[C@@H](c3ccccc3)N2[C@@H](c2ccc(OCCOC(=O)[C@H]3C[C@H]4C(=O)N[C@@H](CCCCN(C)C)C(=O)N4[C@H]3c3ccc(O)cc3)cc2)[C@]12C(=O)Nc1ccc(I)cc12 | 0.0259 | -0.264 (inactive) | 0.549 (inactive) | -0.268 (inactive) | 0.259 (inactive) | 1.23 | 0.135 | 1.94 | 1.33 | 1.96 | -0.635 (inactive) | 0.461 | 5.21 (inactive) | 1.13 (inactive) | -0.286 (inactive) | 0.522 (inactive) | -0.236 | 2.18 (inactive) | 1.06 (inactive) | 1.72
C=CCOC(=O)[C@H]1[C@@H]2C(=O)O[C@@H](c3ccccc3)[C@@H](c3ccccc3)N2[C@@H](c2ccc(OCCOC(=O)[C@@H]3C[C@@H]4C(=O)N[C@@H](CCCCNC(C)=O)C(=O)N4[C@@H]3c3ccc(O)cc3)cc2)[C@]12C(=O)Nc1ccccc12 | 0.39 | -0.0424 (inactive) | -0.122 (inactive) | -0.126 (inactive) | -0.464 (inactive) | -0.0038 | 0.095 | 0.665 | 0.505 | 2.05 | -0.226 (inactive) | 0.379 | 3.21 (inactive) | 1.61 (inactive) | 4.15 (inactive) | 0.841 (inactive) | -0.0842 | 1.56 (inactive) | 0.962 (inactive) | 0.576
COCCOC(=O)N1C(=O)[C@@]2(c3cc(C#CC4(O)CCCCCC4)ccc31)[C@H](c1ccccc1OCCO)N1[C@H](c3ccccc3)[C@H](c3ccccc3)OC(=O)[C@H]1[C@@H]2C(=O)N1CCN(c2ncccn2)CC1 | 0.839 | -1.86 (inactive) | -0.354 (inactive) | 0.155 (inactive) | 0.411 (inactive) | 0.356 | 0.153 | 0.456 | 0.699 | 0.678 | 0.888 (inactive) | -0.0437 | 1.67 (inactive) | 1.31 (inactive) | 0.824 (inactive) | 0.712 (inactive) | -0.0324 | 0.342 (inactive) | 0.386 (inactive) | 1.03
